# Only some compounds are listed: those with a hit (about 2.1% of all), similar ones and a draw of the others.
# FUS yeast rescue – suppressors of FUS proteinopathy in yeast; S. cerevisiae FUS-expressing, growth rescue, OD600, 24 h; Potency, µM (titrated, usually from 76.6 µM), usual class: activators; hit rate 0.24% among 390,000;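 note: plate controls were DMSO vehicle for no effect and reference control for full effect; nearly all actives have a fitted effect of over 55% in size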
#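 Absorbance at 600 nm, taken 24hr after compound addition, measured rescue of FUS-yeast growth at 30C. Induction used 2% galactose with seeding at OD 0.005. Controls: CP55940 from 92uM final, DMSO only.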
# aSyn yeast inh – rescues yeast growth from alpha-synuclein toxicity; Yeast expressing alpha-synuclein, growth rescue, BacTiter-Glo, 24 h; Potency, µM (titrated, usually from 46.1 µM), for inactives: at the top dose growth rescue (activation), usual class: activators; AID 652106; hit rate 0.14% among 370,000; note: % of control where 0% means no effect; nearly all actives have a fitted effect of over 65% in size
#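 Readout is rescue of growth in alpha-synuclein-expressing yeast, so inhibitors of toxicity appear as activators. Growth after 24 hr at 30 deg C in galactose medium is quantified by luminescence.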
# TDP-43 yeast inh – TDP-43 toxicity inhibition in yeast | TDP-43 expressing yeast growth rescue, BacTiter-Glo, 24 h | hit rate 1.8% among 410,000 | Potency, µM (titrated, usually from 46.1 µM), without a hit: at the top dose growth rescue (activation), most hits filed as activators | AID 652104; note: % of control where 0% means no effect; nearly all actives have a fitted effect of over 50% in size
#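 Yeast cells expressing TDP-43 under galactose induction are exposed to compounds for 24 hr at 30 deg C. BacTiter-Glo luminescence measures growth, so protective compounds score as activators.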
# Abeta yeast res – compounds reversing amyloid beta toxicity in yeast | yeast expressing A-beta42, growth rescue, OD600, 48 h; response scale: 0% DMSO, 100% iron-clioquinol control | hit rate 0.063% among 410,000 | Potency, µM (titrated, usually from 46.1 µM), actives largely listed as activators; note: nearly all actives have a fitted effect of over 55% in size
#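 Growth rescue measured by 600 nm absorbance after 48 h yeast culture at 30 C with compound. Values normalized between DMSO and an equimolar ferric chloride plus clioquinol control.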
# The depositor's hits bear a star; i = inactive; ? = inconclusive; . = not tested or not shown; ! = not confirmed by another sample; [ ] = dose if it differs, or a comment. Calls come from the whole dose curve; as a rule, active = well fitted curve in the direction sought with a large enough effect; inconclusive = small, poorly fitted or top-dose-only effect, or another doubt; inactive = no such curve, though single readings can be large; an effect the other way counts as inactive or inconclusive. Potency is the fitted concentration of half-maximal effect.
SMILES,FUS yeast rescue,aSyn yeast inh,TDP-43 yeast inh,Abeta yeast res
COc1ccc(Cl)c2sc(N3CCN(C(=O)c4ccco4)CC3)nc12,i,17%,18µM*,i
Clc1cccc(Cl)c1CNc1ccc(N2CCCC2)cc1,i,-5%,?,i
COc1ccc(-c2nc(NC(=O)Cn3cnnn3)sc2C)cc1,i,-13%,25%,i
CCN(CC)C(=S)SCC(=O)Nc1cccc(C(F)(F)F)c1,i,11%,13µM*,i
CCN(CC)CCCNC(=O)c1ccc2c(c1)NC(=O)C(CS(=O)(=O)Cc1ccc(F)cc1Cl)N2 (configuration not stated),25µM*,.,-1%,i
CCN1C(=O)[C@H]2[C@@H](c3ccc(-c4ccc(Cl)c(Cl)c4)cc3)N[C@@](C)(C(=O)OC)[C@H]2C1=O,32µM*,-9%,20µM*,i
COc1cc(NC(=O)c2cccs2)c(OC)cc1NC(=O)Cc1ccccc1,i,-2%,-26%,i
Oc1ccc(Cl)cc1CNCc1ccc(Cl)nc1,i,0%,12%,i
COc1cc(OC)cc(C(=O)NC2CCSC2=O)c1 (configuration not stated),?,2%,-20%,i
Fc1ccc(N/N=C/c2ccc(N3CCOCC3)cc2)c(F)c1,i,13%,18µM*,i
COc1ccc(CNc2nc(NCc3ccc(OC)cc3)n(S(C)(=O)=O)n2)cc1,i,1%,-1%,i
CNC(=S)N/N=C1\CC(c2ccccc2)Oc2ccccc21 (configuration not stated),i,-1%,22µM*,i
COc1cccc(CNC(=S)Nc2cccc(Cl)c2C)c1,i,1%,18µM*,?
CCOc1ccc(C2c3[nH]c4ccccc4c3CCN2C(=O)CSCc2ccc(F)cc2)cc1 (configuration not stated),?,.,2%,i
NS(=O)(=O)c1ccc(NC(=S)N2CCN(c3ccccc3)CC2)cc1,.,2%,15%,i
COc1ccc(CC(=O)OCC(=O)NC(=O)NC23CC4CC(CC(C4)C2)C3)cc1,i,13%,23%,?
O=[N+]([O-])c1ccc(CSc2nnc(-c3cccnc3)o2)cc1,i,0%,11µM*,i
Cc1oc(-c2ccccc2)cc1C(=O)Nc1ccc2ccccc2c1,i,3%,1%,i
Cc1cccc(NC(=O)c2ccc(COc3ccccc3)o2)n1,i,-6%,?,i
CCn1c(SC/C=C/c2ccccc2)nnc1-c1cccs1,i,5%,7%,i
O=C(O)c1cccc(CSc2nnc(-c3cccnc3)o2)c1,i,-26%,11%,i
C=CCSc1nnc(-c2cc3c(-c4ccccc4)nn(C)c3s2)n1C,i,6%,20µM*,i
CCc1ccc(C(=O)c2cn(Cc3ccc(F)cc3)c3cc(OC)c(OC)cc3c2=O)cc1,35µM*,.,?,i
COc1ccc(S(=O)(=O)Nc2ccc3oc(C)c(C(=O)O)c3c2)cc1,i,4%,3%,?
COc1ccc(OC)c(CCNC(=O)CC2Oc3ccc(C)cc3NC2=O)c1 (configuration not stated),i,-11%,0%,i
SMILES,FUS yeast rescue,aSyn yeast inh,TDP-43 yeast inh,Abeta yeast res
CC(=O)C1=C(C)NC(SCC(=O)c2ccc(Cl)c(Cl)c2)=C(C#N)C1c1ccco1 (configuration not stated),i,6%,-1%,i
CCOc1ccc(NC(=O)c2cnn3c2NC(c2ccccc2)=CC3c2cccc(OC)c2OC)cc1 (configuration not stated),22µM*,.,27%[9.22 µM],i
CCn1c(SCc2nc(-c3ccccc3)no2)nnc1-c1ccco1,i,2%,18µM*,i
COc1ccc(-n2c(=O)cc(N3CCc4ccccc43)[nH]c2=O)cc1,.,-2%,4%,i
CC1(C(=O)NS(=O)(=O)C2CC2)CCN(C(=O)C2(c3ccc(Cl)cc3)CCCC2)C1 (configuration not stated),i,4%,-5%,i
CCN1CCCC1CNS(=O)(=O)c1cc(Br)cc2c1N(C(=O)C1CC1)CC2 (configuration not stated),i,-3%,-10%,i
O=C(CCCc1cccs1)Nc1nc2c(s1)CCCC2,i,-15%,13µM*,?
CC(=C1SC(=S)NC1=O)c1ccccc1,.,-12%,13µM*,i
COc1ccc(NS(=O)(=O)c2ccc(OC)c(N(C)S(=O)(=O)c3ccc(Cl)cc3)c2)cc1,i,1%,-14%,i
CCCCN(CCCC)C1=C(C(=O)c2ccccc2)N(C)S(=O)(=O)c2ccccc21,i,16µM*,6%,i
O=C(/C=C/c1cn(-c2ccccc2)nc1-c1cccc(Cl)c1)N1CCN(c2ccccn2)CC1,?,-10%,14µM*,i
CCOC(=O)c1cc(-c2ccc(OC)cc2)n(CCC(=O)NCCc2ccccc2)c1C,?,.,32µM*,i
Fc1ccc(-c2noc3ncnc(N4CCN(c5ccccc5)CC4)c23)cc1,i,-8%,25µM*,i
CCOc1ccc(Nc2ncnc(N)n2)cc1,i,-5%,12%,i
CC1CC(=O)C=C(O)C1C(=O)OC(C)(C)C (configuration not stated),i,0%,0%,i
COc1ccccc1CC(=O)Nc1ccc2nc(Nc3cccc(C(F)(F)F)c3)cc(C)c2c1,?,.,13µM*,i
COc1cccc(NC(=O)CSc2nnc(CNC(=O)c3ccccc3F)o2)c1,i,1%,1%,i
CCC(C)(C)c1ccc(OCCCC[n+]2ccccc2)c(C(C)(C)CC)c1,i,-34%,14µM*,i
Cc1ccc(C(=O)NC(=S)NNC(=O)CC#N)cc1,i,-2%,1%,i
NC(=S)NNC(=O)c1cc(C(F)(F)F)cc(C(F)(F)F)c1,i,-8%,-14%,i
CC(=O)CSc1nnc2c3ccccc3nc(C(C)(C)C)n12,i,2%,14µM*,i
COC(=O)c1ccccc1NC(=O)CCC(=O)N1CC(C)Oc2ccc(C)cc21 (configuration not stated),i,3%,18µM*,i

# Assay outcomes: PubChem, National Center for Advancing Translational Sciences (NCATS)
